This passage reports growth inhibition results from PubChem BioAssay (NCI).

The panel holds about 79,000 compounds, 15% with a hit somewhere; the sample as a whole holds those more often. A number with no mark means an inactive call. Calls of active or inactive are those of the source. Rule as the data show it: active = growth inhibition above about 70%; inactive = the rest. Where a SMILES comes first, the peptide text is derived from it. [ ]: non-standard residue; d: D form. The star is where a group is joined. ξ: configuration not given here. ξF = NC(Cc1ccccc1)C(=O)O; Cbz = O=C(OCc1ccccc1)*; Aib = CC(C)(N)C(=O)O

Test [1] can be described thus: NCI Yeast Anticancer Drug Screen. Data for the rad50 strain (AID 155).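 Also: 0% = growth of vehicle-only cultures of the same strain.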 As to conditions: S. cerevisiae rad50 strain growth inhibition; at 50.0 µM; stronger effect = higher value. Put shortly: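 Growth of the mutant yeast was measured after compound exposure and referenced to vehicle-treated cultures.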
Test [2] is described as follows: NCI Yeast Anticancer Drug Screen. Data for the mec2-1 strain (AID 157). As to conditions: S. cerevisiae mec2-1 strain, at 50.0 µM, stronger effect = higher value. The method in brief:
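mec2-1 yeast strain, carrying an alteration in DNA damage repair or cell cycle control, was exposed to compounds; growth inhibition was measured relative to vehicle-treated controls.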

The nature of test [3]: NCI Yeast Anticancer Drug Screen. Data for the sgs1 mgt1 strain (AID 161).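 Also: 0% = growth of cultures given vehicle only.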 The conditions noted are these: S. cerevisiae sgs1 mgt1 strain, at 50.0 µM, stronger effect = higher value. The method in brief: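 Yeast cells carrying a defined DNA-repair defect were exposed to test compounds. Growth inhibition was measured relative to vehicle-treated controls.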
Test [4] is described as follows: NCI Yeast Anticancer Drug Screen. Data for the cln2 rad14 strain (AID 165).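 Also: 0% = growth equal to vehicle treated cultures.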 As to conditions: S. cerevisiae cln2 rad14 strain, at 50.0 µM, stronger effect = higher value. Put shortly:
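Yeast carrying cln2 and rad14 alterations (cell cycle control and DNA damage repair) were exposed to compounds. Growth inhibition was measured against vehicle-treated controls.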

Test [5] can be described thus: NCI Yeast Anticancer Drug Screen. Data for the bub3 strain (AID 167). As to conditions: S. cerevisiae bub3 mutant strain, at 50.0 µM, stronger effect = higher value. Put shortly: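 Whole-cell yeast assay. The mutant strain was incubated with compounds, and growth inhibition was determined by comparison with vehicle-treated cells.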
Test [6] in a line: NCI Yeast Anticancer Drug Screen. Data for the mlh1 rad18 strain (AID 175). The conditions noted are these: S. cerevisiae mlh1 rad18 strain growth inhibition; at 50.0 µM; stronger effect = higher value. The method in brief:
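Growth inhibition of the yeast strain was measured after compound exposure and expressed relative to vehicle-treated controls. The strain carries defined defects in DNA damage repair.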

On to `c1ccc(Cn2cccc2N=Nc2ccccc2)cc1`, for which the growth inhibition in test [1] was 26.4%; in test [2] it was 2.8%; in test [3], 6.55%; in test [4], 6.8%; in test [5] it was -4%; in test [6], 14.3%.

Take `CC(=N\NS(=O)(=O)c1ccc(C)cc1)/C(C)=N/NS(=O)(=O)c1ccc(C)cc1`: the growth inhibition is 25.3% in test [1]; -1.9% in test [2]; 12.8% in test [3]; 0.85% in test [4]; 0.95% in test [5]; -8.3% in test [6].

As to `CC(C)(C)C1=NC(S)NC(CCC(=O)Nc2ccccc2[N+](=O)[O-])=C1` (stereo not given), the growth inhibition in test [1] was 0.4%; in test [2], -8.85%; in test [3], -0.4%; in test [4], 14.2%; in test [5], 8.05%; in test [6] it was -7.4%.

Regarding `COc1ccc(C(=O)Sc2c(-c3ccccc3)c(=O)n(-c3ccccc3)c(=S)n2-c2ccccc2)cc1`, the growth inhibition in test [1] is 0.75%; in test [2], -4.9%; in test [3], 2.45%; in test [4], 1.7%; in test [5] it was 0.6%; in test [6] it was 10.1%.

As to `CC(C)(NC(=O)OCc1ccccc1)C(=O)NC(Cc1ccccc1)C(=O)O` (stereo not given) (Cbz-[Aib]-[ξF]-OH), the growth inhibition was -26.6% in test [1]; -61% in test [2]; -5.7% in test [3]; 19.8% in test [4]; 11.2% in test [5]; -11.3% in test [6].

In the case of `CCCC(=O)Nc1ccc(OCC)cc1`, the growth inhibition in test [1] is -9.5%; in test [2], -4.1%; in test [3] it was -11.8%; in test [4] it was -49.5%; in test [5] it was -18.8%; in test [6], -16.6%.

`O=c1nc(OCCO)c([N+](=O)[O-])c(C(Cl)(Cl)Cl)[nH]1`: the growth inhibition in test [1] is 61.4%; in test [2], 89.5% (active); in test [3], 81.7% (active); in test [4], 36.4%; in test [5], 80.5% (active); in test [6], 92.3% (active).

On to `CS(=O)(=O)Oc1ccccc1OS(C)(=O)=O`, for which the growth inhibition in test [1] is 7.95%; in test [2], 8.85%; in test [3], -14.3%; in test [4], -27.1%; in test [5], 2.6%; in test [6], -9.65%.

As for `O=S1(=O)CC(c2ccccc2)(c2ccccc2)Nc2ccccc21`, the growth inhibition in test [1] is -6.55%; in test [2], -14.8%; in test [3] it was 0.45%; in test [4], -5.65%; in test [5], -11.3%; in test [6] it was -18.1%.

With `Cc1ccc(S(=O)(=O)N2CCCN(S(=O)(=O)c3ccc(C)cc3)COC2)cc1`, the growth inhibition in test [1] was 4.1%; in test [2], 11.6%; in test [3], -8.4%; in test [4] it was 3.1%; in test [5] it was -10.4%; in test [6], -1.25%.

With `O=C(c1ccccc1)N1OC2C=CC1CC2` (stereo not given), the growth inhibition in test [1] is 4.6%; in test [2] it was 4.6%; in test [3] it was 5.1%; in test [4] it was -34.2%; in test [5], -2.1%; in test [6] it was -1.8%.

With `O=C1N[C@H](Cc2cnc[nH]2)C(=O)N2CCC[C@@H]12`, the growth inhibition in test [1] was 15.2%; in test [2], -3.55%; in test [3] it was 8.75%; in test [4] it was 16.1%; in test [5], 9.75%; in test [6] it was 23.7%.

Regarding `CCCCCc1c2c(c(CCCCC)c3c1-c1cccc4cccc-3c14)-c1ccc(C)cc1C2`, the growth inhibition in test [1] was -29.7%; in test [2], -9.95%; in test [3] it was -30.9%; in test [4], -18.1%; in test [5], -0.3%; in test [6], -19.4%.

For the compound `CCN(CC)c1ccc(N=C2C=C(C(=O)Nc3ccccc3OC)C(=O)c3ccccc32)c(C)c1`, the growth inhibition in test [1] was -24.6%; in test [2], -28.6%; in test [3], -12.7%; in test [4], 5.25%; in test [5], -2.6%; in test [6], -16.5%.

`O=P(O)(O)c1ccc(-c2ccc(P(=O)(O)O)cc2)cc1`: the growth inhibition in test [1] was -4.7%; in test [2] it was 2.85%; in test [3] it was 12.8%; in test [4], -32.2%; in test [5], 2.3%; in test [6], -1.75%.

Consider `O=[N+]([O-])C(/C=C(\Cl)[N+](=O)[O-])=C(N1CCOCC1)N1CCOCC1`, for which the growth inhibition was -4.7% in test [1]; -1.2% in test [2]; 24.9% in test [3]; -9.5% in test [4]; 13.9% in test [5]; 5.45% in test [6].

As for `O=C1C2=C(c3ccccc31)C(c1ccc([N+](=O)[O-])cc1)NC(=S)N2` (stereo not given), the growth inhibition was 5.6% in test [1]; 8.7% in test [2]; 1.8% in test [3]; 9.8% in test [4]; -3.6% in test [5]; 32.5% in test [6].

Take `CCc1ccc(NC(=O)Nc2cccc(Cl)c2)cc1`: the growth inhibition is -5.8% in test [1]; 14.4% in test [2]; -5.35% in test [3]; -19.6% in test [4]; -0.55% in test [5]; 4.9% in test [6].

Take `CCCCOC(=O)CCCCCCCCC(=O)OCCCC`: the growth inhibition was 23.6% in test [1]; -9% in test [2]; 2.05% in test [3]; -14.1% in test [4]; 0.2% in test [5]; 28.4% in test [6].

Take `O=C(CCCCc1ccccc1)NO`: the growth inhibition in test [1] is 25.4%; in test [2], 18.8%; in test [3] it was 14.4%; in test [4], 15.8%; in test [5], -5.5%; in test [6], 33.5%.
